Assay results: PubChem BioAssay (NCI)
This is part of a sample that, as a whole, favours compounds with a hit. Of some 79,000 tested, about 15% had one in any assay. No stated cut-off is given here; in the data, active means growth inhibition above about 70%; inactive means the rest.

How the values were obtained:
[1] = NCI Yeast Anticancer Drug Screen. Data for the rad50 strain (AID 155);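 further: 0% = growth of vehicle-only cultures of the same strain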; conditions: S. cerevisiae rad50 strain growth inhibition; at 50.0 µM; stronger effect = higher value
Summary of the method: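 Genetically altered yeast (DNA repair pathway); compound treatment; growth inhibition vs vehicle ctrl.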

[2] = NCI Yeast Anticancer Drug Screen. Data for the mec2-1 strain (AID 157); conditions: S. cerevisiae mec2-1 strain, at 50.0 µM, stronger effect = higher value
Summary of the method: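 Yeast mec2-1 mutant treated with compound. Readout: growth inhibition vs vehicle controls.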

[3] = NCI Yeast Anticancer Drug Screen. Data for the sgs1 mgt1 strain (AID 161);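 further: 0% = growth of cultures given vehicle only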; conditions: S. cerevisiae sgs1 mgt1 strain, at 50.0 µM, stronger effect = higher value
Summary of the method: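 Genetically altered yeast, compound exposure, growth inhibition relative to vehicle.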

[4] = NCI Yeast Anticancer Drug Screen. Data for the cln2 rad14 strain (AID 165);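 further: 0% = growth equal to vehicle treated cultures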; conditions: S. cerevisiae cln2 rad14 strain, at 50.0 µM, stronger effect = higher value
Summary of the method: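 cln2 rad14 yeast strain; compound exposure; growth inhibition read vs vehicle controls.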

[5] = NCI Yeast Anticancer Drug Screen. Data for the bub3 strain (AID 167); conditions: S. cerevisiae bub3 mutant strain, at 50.0 µM, stronger effect = higher value
Summary of the method: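 Yeast carrying a defined mutation is treated with each compound, and growth is compared with that of vehicle-exposed cells to give inhibition.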

[6] = NCI Yeast Anticancer Drug Screen. Data for the mlh1 rad18 strain (AID 175); conditions: S. cerevisiae mlh1 rad18 strain growth inhibition; at 50.0 µM; stronger effect = higher value
Summary of the method: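 Yeast w/ defined DNA-repair lesions; compound exposure; growth vs vehicle controls → % inhibition.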

Measured: growth inhibition

c1cc2nc(c1)CSCCCCCCCSC2
inactive: [1] 2.05% | [2] 45% | [3] 30.2% | [4] -3.45% | [5] 52.4% | [6] 23.2%

CC(C)(C)c1cc(Br)c(O)c(CN(Cc2cc(C(C)(C)C)cc(Br)c2O)C2CCCCC2)c1
inactive: [1] 16.1% | [2] -24.9% | [3] -34.2% | [4] -14.2% | [5] -35.2% | [6] 1.35%

O=[N+]([O-])c1cc(Cl)ccc1NC(Nc1ccc(Cl)cc1[N+](=O)[O-])C(Cl)(Cl)Cl
inactive: [1] 44.5% | [2] 10.1% | [3] 28.4% | [4] -31.9% | [5] 3.6% | [6] 35.8%

CCOC(=O)c1nc2ccccc2c(=O)n1NC(=S)Nc1ccc(Cl)cc1
inactive: [1] -40.4% | [2] 5.95% | [3] -1.2% | [4] 8.8% | [5] -4.15% | [6] -15%

COC(=O)c1ccc(Cl)cc1
inactive: [1] 19.4% | [2] -3.2% | [3] -8.8% | [4] 14.3% | [5] 14.5% | [6] 2.45%

Cc1cccc2sc(=S)[nH]c12
inactive: [1] 35% | [2] 18.6% | [3] 28.9% | [4] 19.9% | [5] 29.8% | [6] 30.6%

ClCCCCC(Cl)(Cl)Cl
inactive: [1] 27.9% | [2] 27.6% | [3] 10.4% | [4] -16.3% | [5] 21.9% | [6] 23.3%

CC(=O)On1c(-c2ccccc2-c2nc3ccccc3n2OC(C)=O)nc2ccccc21
inactive: [1] 10% | [2] 14.4% | [3] 13.4% | [4] 8.9% | [5] -5.05% | [6] 2.75%

CCNC(=O)N(C)Cc1ccc(Cl)cc1
inactive: [1] -4% | [2] 8.7% | [3] -11.6% | [4] -71.5% | [5] -8.95% | [6] -5.1%

COC1CCC(/C=C(\C#N)C2CCC(OC)CC2)CC1 (stereo not given)
inactive: [1] 37.6% | [2] 49.8% | [3] 42.8% | [4] 11.9% | [5] 51.2% | [6] 30%

CN(C)P1(=O)N(c2ccc(Cl)cc2)P(=O)(N(C)C)N1c1ccc(Cl)cc1 (stereo not given)
inactive: [1] -14.2% | [2] -35.6% | [3] -13.1% | [4] 2% | [5] -25% | [6] -13.3%

CN1C(=O)C(/C=N/NC(=O)c2cccnc2)C(N)N(C)C1=O (stereo not given)
inactive: [1] 4.85% | [2] 18.2% | [3] -4.8% | [4] -1.45% | [5] -41.9% | [6] 31.7%

CCCCCCCCCOc1ccc2ccccc2c1
inactive: [1] -16.9% | [2] 16.1% | [3] 22.4% | [4] -17.9% | [5] -15.2% | [6] -4.5%

Cc1cccc(C)c1NC(=O)Nc1cccc(O)c1
inactive: [1] -1.4% | [2] 34.8% | [3] 13.5% | [4] -4.4% | [5] 37.6% | [6] 26.4%

OC1CCCN(CCNN2CCCC2)C1 (stereo not given)
inactive: [1] 17.9% | [2] 9.65% | [3] 15.4% | [4] 31.1% | [5] 2.35% | [6] 15.3%

Clc1ccc(-c2nnc(-c3ccc4ccccc4c3)o2)cc1Cl
inactive: [1] 3.25% | [2] -28.9% | [3] 7.15% | [4] 11.8% | [5] -14.9% | [6] -6.2%

COC(=O)/C=C\n1c(C)cc(=O)[nH]c1=O
inactive: [1] 2.9% | [2] 0.35% | [3] -5.5% | [4] -4.75% | [5] -2.8% | [6] -45.5%

COC(=O)c1cc(-c2ccccc2Cl)n2c(N)nnc2n1
inactive: [1] 21.6% | [2] -3.1% | [3] 32.6% | [4] -6.2% | [5] -20.3% | [6] 7.1%

N#Cc1ccccc1C(Cl)(Cl)c1cnccn1
inactive: [1] 9.9% | [2] -6.85% | [3] -10.7% | [4] 29.9% | [5] -0.4% | [6] 20.1%

O=C1c2cc(Cl)ccc2NC(=NC2CCCC2)C2CSCN12 (stereo not given)
inactive: [1] 7.8% | [2] -13.2% | [3] 2.8% | [4] -6.35% | [5] -22.8% | [6] 16.6%
